# From PubChem BioAssay
# ugtP null kill – kills S. aureus RN4220 lacking UgtP. S. aureus RN4220 ugtP deletion, OD600 growth, 16 h. growth inhibition, % (concentration not given with the values). 0.54% of 330,000 active. AID 1259309; in the data active = growth inhibition above about 68%;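 note: plate controls were untreated wells for no effect and antibiotic for full effect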
# PfHsp40 yeast – restores yeast growth despite PfHsp40 toxicity | growth rescue, % at 12.5 µM | 0.68% of 340,000 active | S. cerevisiae expressing PfHsp40, growth rescue, ATP luminescence; in the data active = growth rescue above about 28%, passing the limit was not always enough; inconclusive = no clear call, values can overlap the other calls;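 note: yeast W303a lacking pdr1 and pdr3 grown in galactose medium; growth measured after three days at 30 °C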
# CCHF vOTU inh-1 – CCHFV vOTU protease inhibition; AID 651958; 0.55% of 370,000 active; Pep-AMC fluorescence; inhibition, % at 11.5 µM; note: 0% = vehicle wells with enzyme and 100% = no enzyme wells
# BJeLR viability – BJeLR cell viability loss; BJeLR (HRASV12) viability, CellTiter-Glo ATP luminescence, 48 h; inhibition, % (concentration not given with the values); 0.17% of 300,000 active; in the data active = inhibition above about 50%; inconclusive = no clear call, values can overlap the other calls
# Sa RN4220 lethal – S. aureus RN4220 growth inhibition; OD600, 16 h; inhibition, % (concentration not given with the values); 0.33% of 330,000 active; in the data active = inhibition above about 85%;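 note: plate controls were untreated cells for no effect and reference antibiotic for full effect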
# CCHF vOTU inh-2 – CCHFV vOTU protease inhibition, confirmation; Recombinant CCHFV vOTU, Pep-AMC fluorescence; 17% of 1,900 active; shares compounds with CCHF vOTU inh-1; inhibition, % at 11.5 µM
# An asterisk follows results filed as active; ? = inconclusive; · = not tested or not shown. A selection: hits, their analogues and other compounds. The true share with any hit is near 1.6%. Cut-off read from the data, not from the text of the source, unless noted: active = inhibition above about 30%; inactive = the rest.
SMILES,ugtP null kill,PfHsp40 yeast,CCHF vOTU inh-1,BJeLR viability,Sa RN4220 lethal,CCHF vOTU inh-2
O=C1c2ccccc2[C@@H]2C[C@@H](O)[C@H](Nc3cccc4ccccc34)CCN12,5.7,-2.2,54.3*,·,5.6,-20.6
COc1ccc(NC(=O)/C(C#N)=C\c2ccc(-c3cccc(C(=O)O)c3C)o2)cc1,8.1,0.2,13.6,5.6,4.1,·
Cc1cccc(C(=O)NC(=S)NNC(=O)Cc2ccccc2)c1,19.0,229.5*,1.3,3.3,43.5,·
O=C(ON=C(c1ccccc1)c1ccncc1)c1ccccc1[N+](=O)[O-],2.4,·,·,·,0.2,·
CC(=O)c1cccc(NC(=O)C2Cc3c(-c4cccc(C(C)=O)c4)ccnc3O2)c1 (stereo not drawn),·,·,11.4,·,·,·
Cc1ccc(N(C)C)cc1,·,·,3.3,·,·,·
CCOC(=O)C1CCN(Cc2oc(CO)cc(=O)c2O)CC1,4.9,-0.7,41.3*,1.7,4.4,-13.3
O=C1C(Cl)=C(NCCc2ccccc2)C(=O)c2ccccc21,13.3,3.7,82.7*,·,36.9,32.7*
O=C1NCCCC2c3cc(O)c4ccccc4c3OC12N1CCCCC1 (stereo not drawn),·,·,92.4*,·,·,16.4
O=C1NC[C@H](CCCCN2C[C@H](Cc3ccc(O)cc3)N(CC3CCCCC3)C(=O)C2=O)N(CCC2CCCCC2)C1=O,·,·,15.2,·,·,·
COc1ccc(CC(=O)NN=C(C)CC(=O)Nc2ccc3c(c2)OCCO3)cc1OC,8.8,·,·,·,7.1,·
CCc1nc2c(OCCC3CCCCC3)cccn2c1N(C)C(=O)c1ccncc1,·,·,31.5*,·,·,-1.2
Oc1ccc2ccccc2c1C=Nc1nccs1,1.8,·,·,·,7.5,·
CC(=O)OCCCNc1cc(SCc2ccco2)c2nonc2c1[N+](=O)[O-],-12.0,0.0,55.0*,1.4,11.4,-17.7
O=C(Nc1cccc([N+](=O)[O-])c1)NC1CCS(=O)(=O)C1 (stereo not drawn),8.0,1.0,-3.3,13.4,2.6,·
CCOC(=O)c1cc2c(ccn2C)n1CC(=O)N(Cc1ccccc1)c1ccccc1,·,1.3,55.3*,0.1,·,3.2
CC1(C)Oc2ccc3ccc(=O)oc3c2C(C=NO)C1=O (stereo not drawn),11.5,·,·,·,2.4,·
CC1CN(S(=O)(=O)c2ccc(C(=O)Nc3nnc(-c4ccc5c(c4)CCCC5)o3)cc2)CC(C)O1 (stereo not drawn),98.6*,-1.0,1.6,25.0,98.8*,·
Cc1ccc(C=NNc2cccc(C(=O)O)c2)s1,1.5,·,·,·,3.3,·
COc1ccc(C(C(=O)NC2CCCC2)N(C(=O)c2ccoc2C)c2ccc(C)cc2)cc1 (stereo not drawn),-8.4,2.2,7.1,6.3,-4.4,·
COC(=O)C1=C(C)N(Cc2ccccc2)C(=NCc2cccc(C(F)(F)F)c2)N[C@H]1c1cccc(F)c1,·,5.4,31.4*,99.1*,·,10.3
Cc1cc(/C=c2\sc3nc4ccccc4n3c2=O)c(C)n1-c1ccc(C(=O)O)cc1,·,-0.3,6.0,0.6,·,·
COc1ccc(OC)c(NC(=O)Nc2c(O)ccc3ccccc23)c1,0.2,0.4,-11.7,5.3,5.5,·
C#CCOCCOCCOCCNc1nc(N2CCOCC2)nc(N2CCN(C(=O)CCCCCCCCCCNC(=O)C(C(C)O)n3cc(C)nn3)CC2)n1 (stereo not drawn),-5.4,·,·,·,6.0,·
N#Cc1c(-c2ccccc2)nc(SCC(=O)Nc2ccc(OC(F)(F)Cl)cc2)[nH]c1=O,-1.2,1.3,31.1*,7.3,-9.5,16.1
SMILES,ugtP null kill,PfHsp40 yeast,CCHF vOTU inh-1,BJeLR viability,Sa RN4220 lethal,CCHF vOTU inh-2
Cc1cc(C)cc(NC(=O)CN(C)CC(=O)N(CC(C)C)c2c(N)n(CC(C)C)c(=O)[nH]c2=O)c1,5.0,-0.1,34.9*,·,8.0,-26.6
C#CCNC(=O)C[C@@H]1C[C@@]2(C(=O)OC)CC(C)(C)CC=C2N(CCCCCCCC)C1=O,·,·,31.0*,·,·,8.4
CCN1CC2C3C(=O)N(C)C(=O)C3[C@](C)(C1=O)N2C(=O)c1ccc(F)cc1 (stereo partly drawn),3.6,·,·,·,2.9,·
COc1cc(C2Nc3cccc4cccc(c34)N2)ccc1O,10.6,0.2,40.7*,-9.5,0.1,24.2
COc1cc2c(c(OC)c1OC)-c1ccc(O)c(=O)cc1C(NC(C)=O)CC2 (stereo not drawn),0.5,-0.2,-12.8,56.9*,10.9,·
CC(C)(C)c1ccc(C(=O)OCc2c(-c3ccccc3)ncc3ccccc23)cc1,58.5,0.0,30.5*,·,3.4,-12.8
N#CC(C#N)=C1C=CC=CN1/C(=C\c1ccco1)C(=O)c1ccccc1,74.0,-0.2,-13.6,·,36.6,·
